From PubChem BioAssay (NCATS)
Results filed as inconclusive are left out. Where a call stands in place of a potency, no number is given. Active and inactive are the calls of the source. Unless noted, calls come from the whole dose curve; as a rule, active = well fitted curve in the direction sought with a large enough effect; inconclusive = small, poorly fitted or top-dose-only effect, or another doubt; inactive = no such curve, though single readings can be large; an effect the other way counts as inactive or inconclusive.

How the values were obtained:
[1] = qHTS drug screen for cell cycle checkpoint inhibitors in PARPi-resistant BRCA-mutant ovarian cancer cell lines. (AID 1963452; calls by dose curve); details: PEO1/OlaR viability, CellTiter-Glo luminescence, 96 h, stronger effect = lower value
Outline: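 PEO1, PEO4 and PEO1/OlaR ovarian cancer cells, 600 per well, exposed 96 h at 37C to a dilution series. Viability read by CellTiter-Glo luminescence, normalized to DMSO and empty wells; activity summarized as Z-AUC.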

[2] = qHTS profiling for inhibitors of Plasmodium falciparum proliferation (AID 504749); note: nearly all actives have a fitted effect of over 60% in size; details: P. falciparum in erythrocytes, SYBR Green DNA, 72 h
Outline: (§1)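 SYBR Green fluorescence of parasite DNA, read after lysis and overnight dark incubation, measured growth over 72 h in erythrocyte culture at 0.3% parasitemia and 2.5% hematocrit. Data normalised to DMSO and 0.29 uM artemisinin, with plate-drift correction.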

3D7 = assay: as above; details: P. falciparum in erythrocytes, SYBR Green DNA, 72 h; series mostly up to 28.7 µM
Outline: as §1

7G8 = assay: as above; details: P. falciparum in erythrocytes, SYBR Green DNA, 72 h; series mostly up to 28.7 µM
Outline: as §1

AA1029 = assay: as above; details: P. falciparum in erythrocytes, SYBR Green DNA, 72 h; series mostly up to 28.7 µM
Outline: as §1

AS120 = assay: as above; details: P. falciparum in erythrocytes, SYBR Green DNA, 72 h; series mostly up to 28.7 µM
Outline: as §1

ATS189 = assay: as above; details: P. falciparum in erythrocytes, SYBR Green DNA, 72 h; series mostly up to 28.7 µM
Outline: as §1

ATS95 = assay: as above; details: P. falciparum in erythrocytes, SYBR Green DNA, 72 h; series mostly up to 28.7 µM
Outline: as §1

[3] = target: Nuclear receptor subfamily 1 group I member 2 (Homo sapiens) (UniProt O75469); assay: Dual reporter qHTS for antagonist of Pregnane X Receptor (hPXR) against the NCATS DSHEA and TCM libraries: Luminescence Readout (AID 1920060); details: hPXR dual reporter cells, luciferase luminescence, antagonist mode; series mostly up to 40 µM;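 note: HepG2 cells carrying hPXR luciferase reporter stimulated with rifampicin at 2 µM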
Nuclear receptor subfamily 1 group I member 2 (Homo sapiens), sequence (O75469 whole entry, looked up): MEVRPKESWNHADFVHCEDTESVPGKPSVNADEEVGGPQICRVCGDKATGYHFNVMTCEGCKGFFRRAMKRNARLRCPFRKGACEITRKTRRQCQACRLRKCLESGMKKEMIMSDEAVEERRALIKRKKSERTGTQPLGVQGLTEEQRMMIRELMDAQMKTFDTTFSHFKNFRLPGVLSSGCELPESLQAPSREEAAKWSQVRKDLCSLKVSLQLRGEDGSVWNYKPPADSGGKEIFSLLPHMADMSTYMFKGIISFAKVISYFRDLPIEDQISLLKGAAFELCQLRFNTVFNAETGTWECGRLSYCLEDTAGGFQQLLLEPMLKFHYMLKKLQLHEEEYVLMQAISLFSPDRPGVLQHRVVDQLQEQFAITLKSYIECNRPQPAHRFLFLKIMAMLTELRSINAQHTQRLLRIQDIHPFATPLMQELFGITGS
Text: Assay Development and Screening Technology Laboratory (ADST)
National Center for Advancing Translational Sciences (NCATS), Rockville, MD
National Institute of Health (NIH), Bethesda, Maryland
Dietary Supplements and Natural Products have minor oversight of their safety and efficacy. We assembled a collection of Dietary Supplements and Natural Products (DSNP) as well as Traditional Chinese Medicinal (TCM) Plant extracts, which were screened against an in vitro panel of assays, including a liver cytochrome p450 enzyme panel, CAR/PXR signaling pathways, and P-gp transporter assays, to assess their activity. This pipeline facilitated the interrogation of Natural Product-Drug Interaction (NaPDI) through prominent metabolizing pathways. In addition, we compared the activity profiles of the DSNP/TCM substances with those of an approved drug collection. Many of the approved drugs have well-annotated mechanisms of action (MOA) while the MOAs for most of the DSNP and TCM samples remain unknown. Based on the premise that compounds with similar activity profiles tend to share similar targets or MOA, we clustered the library activity profiles to identify overlap with the NCATS Pharmaceutical Collection to predict the MOAs of the DSNP/TCM substances. Overall, we highlight four significant bioactivity profiles (measured by p-values) as examples of this prediction. To assess broad cytotoxicity, we employed screening against a HepG2 cell line. In addition, transporter-mediated drug interactions are utilized in the characterization of DDIs using a P-glycoprotein (P-gp) assays. To profile potential P-gp activity, a differential cell viability was measured against two cell lines: a parental KB-3-1 human cervical adenocarcinoma cell line and the drug-resistant subline KB-8-5-11 that overexpresses P-gp.
To this end, we profiled both collections for potential CAR and/or PXR activity, employing a previously published 1536-well qHTS assay.
[1] Lee TD, et al. A High-Throughput Screen of a Library of Therapeutics Identifies Cytotoxic Substrates of P-glycoprotein. Mol Pharmacol. Nov 2019;96(5):629-640. doi:10.1124/mol.119.115964
For PXR luciferase reporter gene assays, we used hPXR-LucHepG2cells provided by Dr. Taosheng Chen (Department of Chemical Biology and Therapeutics, St. Jude Children's Research Hospital). Cells were cultured in EMEM supplemented with 10% fetal bovine serum, 100U/mL penicillin and 100ug/mL streptomycin, and 500ug/mL of geneticin.
PROTOCOL TABLE (as described by Inglese J, Shamu CE and Guy RK. 2007)
SEQUENCE No. (e.g., 1, 2, 3, etc.); PARAMETER (e.g., Cells, Incubation, Reagent, etc.); VALUE; DESCRIPTION.
1; Cells; 5 uL; hPXR-LucHepG2; white solid-bottom Greiner plate. […]
8; Read; Fluorescence; ViewLux plate reader. […]
11; Read; Luminescence; ViewLux plate reader. […]

[4] = Dual reporter qHTS for antagonist of Pregnane X Receptor (hPXR) against the NCATS DSHEA and TCM libraries: Fluorescence Readout (AID 1920061); details: PXR dual reporter cells, antagonist mode; series mostly up to 40 µM
Outline: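 Antagonist mode: rifampicin 2 uM final co-added with compounds to hPXR-LucHepG2 cells for 24 h at 37C. Viability by CellTiter-Fluor, Ex/Em 405/540 nm, 1 h; reporter by ONE-Glo luminescence.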

[5] = measured here: PEO1 parental Z-AUC
[6] = at 28.7 µM (top of the series), parasite line A
[7] = at 28.7 µM (top of the series), parasite line B

**Q.** Which results are given for `Cc1onc(-c2ccccc2)c1-c1ccc(S(N)(=O)=O)cc1`?
**A.** Z-AUC [1]: -1 (inactive); Z-AUC [1, 5]: -0.334; Z-AUC ([1]; measured here: PEO4 Z-AUC): 0.0747; activity, negative = inhibition [2, 6]: -24.3% (inactive); Potency (3D7): inactive; Potency (7G8): inactive; Potency (AA1029): inactive; Potency (AS120): inactive; Potency (ATS189): inactive; Potency (ATS95): inactive

**Q.** Which results are given for `Cc1ccc(C(C)C)c(O)c1`?
**A.** outcome [3]: inactive; outcome [4]: inactive; activity, negative = inhibition [2, 6]: 4.16% (inactive); activity, negative = inhibition [2, 7]: -10.5% (inactive); Potency (3D7): inactive; Potency (7G8): inactive; Potency (AA1029): inactive; Potency (AS120): inactive; Potency (ATS189): inactive; Potency (ATS95): inactive

**Q.** For `FC(F)(F)C(Cl)Br` (configuration not stated), which activity, negative = inhibition [2, 6] is on record?
**A.** 6.28% (inactive)

**Q.** And the activity, negative = inhibition [2, 7]?
**A.** 10.7% (inactive)

**Q.** What about the Potency (3D7) of the same molecule?
**A.** inactive

**Q.** And the Potency (7G8)?
**A.** inactive

**Q.** And the Potency (AA1029)?
**A.** inactive

**Q.** And the Potency (AS120)?
**A.** inactive

**Q.** And the Potency (ATS189)?
**A.** inactive

**Q.** What about the Potency (ATS95) of the same molecule?
**A.** inactive

**Q.** For `NS(=O)(=O)c1ccc(C(=O)O)cc1`, which activity, negative = inhibition [2, 6] is on record?
**A.** 18.9% (inactive)

**Q.** And the activity, negative = inhibition [2, 7]?
**A.** 11.1% (inactive)

**Q.** What about the Potency (3D7) of the same molecule?
**A.** inactive

**Q.** And the Potency (7G8)?
**A.** inactive

**Q.** What about the Potency (AA1029) of the same molecule?
**A.** inactive

**Q.** What about the Potency (AS120) of the same molecule?
**A.** inactive

**Q.** And the Potency (ATS189)?
**A.** inactive

**Q.** And the Potency (ATS95)?
**A.** inactive

**Q.** What does the source list for `O=C(Cn1ccnc1[N+](=O)[O-])NCCO`?
**A.** activity, negative = inhibition [2, 6]: 4.18% (inactive); activity, negative = inhibition [2, 7]: -2.11% (inactive); Potency (3D7): inactive; Potency (7G8): inactive; Potency (AA1029): inactive; Potency (AS120): inactive; Potency (ATS189): inactive; Potency (ATS95): inactive

**Q.** With `Cc1ccccc1N=Nc1ccc(N=Nc2c(O)ccc3ccccc23)c(C)c1` as the molecule, how does the activity, negative = inhibition [2, 6] read?
**A.** 3.72% (inactive)

**Q.** And the activity, negative = inhibition [2, 7]?
**A.** 9.83% (inactive)

**Q.** What about the Potency (3D7) of the same molecule?
**A.** inactive

**Q.** And the Potency (7G8)?
**A.** inactive

**Q.** What about the Potency (AA1029) of the same molecule?
**A.** inactive

**Q.** What about the Potency (AS120) of the same molecule?
**A.** inactive

**Q.** What about the Potency (ATS189) of the same molecule?
**A.** inactive

**Q.** And the Potency (ATS95)?
**A.** inactive

**Q.** What does the source list for `Cc1c(C(=O)NCCO)[n+](=O)c2ccccc2n1[O-]`?
**A.** activity, negative = inhibition [2, 6]: 8.49% (inactive); activity, negative = inhibition [2, 7]: -1.36% (inactive); Potency (3D7): inactive; Potency (7G8): inactive; Potency (AA1029): inactive; Potency (AS120): inactive; Potency (ATS189): inactive; Potency (ATS95): inactive

**Q.** For `CN(C(=O)c1c(O)c2ccccc2n(C)c1=O)c1ccccc1`, which Z-AUC [1] is on record?
**A.** 0.957 (inactive)

**Q.** What about the Z-AUC [1, 5] of the same molecule?
**A.** 0.533

**Q.** What about the Z-AUC ([1]; measured here: PEO4 Z-AUC) of the same molecule?
**A.** 0.496

**Q.** What about the activity, negative = inhibition [2, 6] of the same molecule?
**A.** 16.3% (inactive)

**Q.** And the activity, negative = inhibition [2, 7]?
**A.** 2.94% (inactive)

**Q.** And the Potency (3D7)?
**A.** inactive

**Q.** What about the Potency (AA1029) of the same molecule?
**A.** inactive

**Q.** What about the Potency (AS120) of the same molecule?
**A.** inactive

**Q.** What about the Potency (ATS189) of the same molecule?
**A.** inactive

**Q.** And the Potency (ATS95)?
**A.** inactive

**Q.** What does the source list for `CC(C)=CCC[C@@](C)(O)[C@H]1CC=C(C)CC1`?
**A.** outcome [3]: inactive; outcome [4]: inactive

**Q.** With `Cc1ccsc1C(=CCCN1CCC[C@@H](C(=O)O)C1)c1sccc1C` as the molecule, how does the Z-AUC [1] read?
**A.** -0.0792 (inactive)

**Q.** What about the Z-AUC [1, 5] of the same molecule?
**A.** 0.789

**Q.** What about the Z-AUC ([1]; measured here: PEO4 Z-AUC) of the same molecule?
**A.** 0.901

**Q.** And the activity, negative = inhibition [2, 6]?
**A.** 0.673% (inactive)

**Q.** What about the activity, negative = inhibition [2, 7] of the same molecule?
**A.** 3.18% (inactive)

**Q.** What about the Potency (3D7) of the same molecule?
**A.** inactive

**Q.** What about the Potency (7G8) of the same molecule?
**A.** inactive

**Q.** What about the Potency (AA1029) of the same molecule?
**A.** inactive

**Q.** What about the Potency (AS120) of the same molecule?
**A.** inactive

**Q.** What about the Potency (ATS189) of the same molecule?
**A.** inactive

**Q.** What about the Potency (ATS95) of the same molecule?
**A.** inactive

**Q.** Which results are given for `NS(=O)(=O)c1cc2c(cc1C(F)(F)F)NCNS2(=O)=O`?
**A.** activity, negative = inhibition ([2]; at 12.8 µM (top of the series), parasite line A): 2.71% (inactive); activity, negative = inhibition ([2]; at 12.8 µM (top of the series), parasite line B): 5.88% (inactive); Potency (3D7): inactive; Potency (7G8): inactive; Potency (AA1029): inactive; Potency (AS120): inactive; Potency (ATS189): inactive; Potency (ATS95): inactive

**Q.** Which results are given for `CC(CN(C)C)C(C)(O)Cc1ccc(Cl)cc1` (configuration not stated)?
**A.** activity, negative = inhibition [2, 6]: 6.13% (inactive); activity, negative = inhibition [2, 7]: 10.7% (inactive); Potency (3D7): inactive

**Q.** Which results are given for `OCCN1C[C@H](O)[C@@H](O)[C@H](O)[C@H]1CO`?
**A.** Z-AUC [1]: 0.928 (inactive); Z-AUC [1, 5]: 0.927; Z-AUC ([1]; measured here: PEO4 Z-AUC): 1.11
